From the supplement of paper PMC11732987, “Enantioselective OTUD7B fragment discovery through chemoproteomics screening and high-throughput optimisation” (Communications Chemistry, 2025)

Tests used:
Assay in all cases: log2 ratio of Biotin-Ahx-Ub-VS probe labelling (fragment/DMSO); higher = less target engagement (more negative = stronger competition), active = hit call of the paper (q ≤ 0.05, log2 ratio ≤ -1)
Settings in all cases: compound concentration: 200 uM; treatment time: 3 h
[1] = target: USP34 (UniProt Q70CQ2)
How it was run: (§1)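 HEK293T lysate, 495 µg per sample in Tris/CHAPS/IGEPAL buffer with protease inhibitors, was treated in triplicate with fragment at 200 µM or vehicle for 3 h and then with Biotin-Ahx-Ub-VS at 0.5 µM final for 1 h. Labelled DUBs were NeutrAvidin-enriched, digested with LysC and trypsin, and run by diaPASEF LC-MS/MS. Spectronaut label-free quantities were global-median-normalised, and values are average log2 fragment/vehicle ratios by unpaired t-test on proteins with ≥2 unique peptides.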

[2] = target: T1, USP36 (UniProt Q9P275)
T1 sequence (whole entry): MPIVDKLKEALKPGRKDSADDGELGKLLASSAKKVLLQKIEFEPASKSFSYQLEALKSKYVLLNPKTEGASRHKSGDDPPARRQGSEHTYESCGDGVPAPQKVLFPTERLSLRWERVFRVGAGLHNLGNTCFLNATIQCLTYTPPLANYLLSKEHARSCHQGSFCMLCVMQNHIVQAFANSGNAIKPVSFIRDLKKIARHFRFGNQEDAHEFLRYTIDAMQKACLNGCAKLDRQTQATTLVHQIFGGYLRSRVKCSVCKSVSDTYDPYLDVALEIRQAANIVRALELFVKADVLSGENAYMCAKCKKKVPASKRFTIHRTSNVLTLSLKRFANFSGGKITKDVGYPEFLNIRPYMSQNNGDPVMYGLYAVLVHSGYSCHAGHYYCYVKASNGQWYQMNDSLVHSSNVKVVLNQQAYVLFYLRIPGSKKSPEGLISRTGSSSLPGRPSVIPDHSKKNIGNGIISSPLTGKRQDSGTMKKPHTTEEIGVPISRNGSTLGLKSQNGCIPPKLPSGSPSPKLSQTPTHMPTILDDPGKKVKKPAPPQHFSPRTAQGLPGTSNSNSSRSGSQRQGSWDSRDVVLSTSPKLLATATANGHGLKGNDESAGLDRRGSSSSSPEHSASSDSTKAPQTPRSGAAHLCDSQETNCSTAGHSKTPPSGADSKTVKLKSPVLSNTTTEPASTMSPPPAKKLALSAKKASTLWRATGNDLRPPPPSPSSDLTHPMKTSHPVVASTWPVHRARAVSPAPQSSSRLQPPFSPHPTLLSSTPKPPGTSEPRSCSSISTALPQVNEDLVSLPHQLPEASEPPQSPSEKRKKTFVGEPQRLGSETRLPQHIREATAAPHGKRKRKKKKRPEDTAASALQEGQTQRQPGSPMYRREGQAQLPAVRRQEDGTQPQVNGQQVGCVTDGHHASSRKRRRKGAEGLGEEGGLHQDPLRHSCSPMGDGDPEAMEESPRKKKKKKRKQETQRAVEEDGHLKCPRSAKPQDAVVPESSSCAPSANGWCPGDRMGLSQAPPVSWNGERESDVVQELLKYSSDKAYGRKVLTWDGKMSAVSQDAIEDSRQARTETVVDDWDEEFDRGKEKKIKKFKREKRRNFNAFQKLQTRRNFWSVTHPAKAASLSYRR
How it was run: as §1

[3] = target: T2, USP38 (UniProt Q8NB14)
T2 sequence (whole entry): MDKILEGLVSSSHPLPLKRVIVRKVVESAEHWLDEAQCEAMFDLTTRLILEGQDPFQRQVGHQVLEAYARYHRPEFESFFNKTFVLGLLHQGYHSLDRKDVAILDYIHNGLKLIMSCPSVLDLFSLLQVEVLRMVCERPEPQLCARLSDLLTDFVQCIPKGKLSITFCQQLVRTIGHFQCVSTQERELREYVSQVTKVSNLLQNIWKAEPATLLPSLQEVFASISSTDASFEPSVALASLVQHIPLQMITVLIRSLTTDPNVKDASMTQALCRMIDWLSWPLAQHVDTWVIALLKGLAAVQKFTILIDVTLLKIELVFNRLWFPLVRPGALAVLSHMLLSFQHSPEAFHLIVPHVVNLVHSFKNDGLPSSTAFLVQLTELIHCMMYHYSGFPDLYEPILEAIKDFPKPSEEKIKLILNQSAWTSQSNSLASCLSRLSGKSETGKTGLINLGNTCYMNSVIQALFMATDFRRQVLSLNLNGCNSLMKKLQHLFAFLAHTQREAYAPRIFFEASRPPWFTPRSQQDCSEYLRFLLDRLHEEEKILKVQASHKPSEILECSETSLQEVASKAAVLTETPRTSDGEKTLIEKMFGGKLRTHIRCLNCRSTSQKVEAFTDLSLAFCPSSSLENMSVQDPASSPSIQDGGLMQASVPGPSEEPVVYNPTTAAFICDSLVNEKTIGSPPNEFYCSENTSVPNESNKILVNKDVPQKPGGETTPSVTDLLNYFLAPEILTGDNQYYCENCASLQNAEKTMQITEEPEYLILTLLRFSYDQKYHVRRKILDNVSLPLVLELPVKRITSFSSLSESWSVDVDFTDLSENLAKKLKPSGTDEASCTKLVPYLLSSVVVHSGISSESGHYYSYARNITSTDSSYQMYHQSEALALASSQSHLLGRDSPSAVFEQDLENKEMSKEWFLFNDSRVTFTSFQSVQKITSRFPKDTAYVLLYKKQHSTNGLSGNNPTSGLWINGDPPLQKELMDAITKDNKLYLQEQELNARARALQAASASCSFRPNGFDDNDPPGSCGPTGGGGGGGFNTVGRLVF
How it was run: as §1

[4] = target: T3, USP39 (UniProt Q53GS9)
T3 sequence (whole entry): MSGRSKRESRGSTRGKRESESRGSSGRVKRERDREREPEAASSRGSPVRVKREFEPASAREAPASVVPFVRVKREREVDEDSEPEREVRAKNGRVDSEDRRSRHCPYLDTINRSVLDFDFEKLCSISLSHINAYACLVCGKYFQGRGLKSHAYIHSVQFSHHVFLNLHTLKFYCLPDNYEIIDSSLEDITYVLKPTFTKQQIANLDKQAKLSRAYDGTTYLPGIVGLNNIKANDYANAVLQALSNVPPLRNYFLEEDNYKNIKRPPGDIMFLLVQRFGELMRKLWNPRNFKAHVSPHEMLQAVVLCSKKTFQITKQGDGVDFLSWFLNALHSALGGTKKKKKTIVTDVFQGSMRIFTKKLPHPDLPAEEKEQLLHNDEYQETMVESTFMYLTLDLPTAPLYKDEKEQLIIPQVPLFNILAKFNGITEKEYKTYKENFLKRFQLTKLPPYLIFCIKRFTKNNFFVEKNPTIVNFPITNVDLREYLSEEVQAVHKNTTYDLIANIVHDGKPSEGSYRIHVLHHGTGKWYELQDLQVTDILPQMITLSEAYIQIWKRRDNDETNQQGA
How it was run: as §1

[5] = target: T4, USP4 (UniProt Q13107)
T4 sequence (whole entry): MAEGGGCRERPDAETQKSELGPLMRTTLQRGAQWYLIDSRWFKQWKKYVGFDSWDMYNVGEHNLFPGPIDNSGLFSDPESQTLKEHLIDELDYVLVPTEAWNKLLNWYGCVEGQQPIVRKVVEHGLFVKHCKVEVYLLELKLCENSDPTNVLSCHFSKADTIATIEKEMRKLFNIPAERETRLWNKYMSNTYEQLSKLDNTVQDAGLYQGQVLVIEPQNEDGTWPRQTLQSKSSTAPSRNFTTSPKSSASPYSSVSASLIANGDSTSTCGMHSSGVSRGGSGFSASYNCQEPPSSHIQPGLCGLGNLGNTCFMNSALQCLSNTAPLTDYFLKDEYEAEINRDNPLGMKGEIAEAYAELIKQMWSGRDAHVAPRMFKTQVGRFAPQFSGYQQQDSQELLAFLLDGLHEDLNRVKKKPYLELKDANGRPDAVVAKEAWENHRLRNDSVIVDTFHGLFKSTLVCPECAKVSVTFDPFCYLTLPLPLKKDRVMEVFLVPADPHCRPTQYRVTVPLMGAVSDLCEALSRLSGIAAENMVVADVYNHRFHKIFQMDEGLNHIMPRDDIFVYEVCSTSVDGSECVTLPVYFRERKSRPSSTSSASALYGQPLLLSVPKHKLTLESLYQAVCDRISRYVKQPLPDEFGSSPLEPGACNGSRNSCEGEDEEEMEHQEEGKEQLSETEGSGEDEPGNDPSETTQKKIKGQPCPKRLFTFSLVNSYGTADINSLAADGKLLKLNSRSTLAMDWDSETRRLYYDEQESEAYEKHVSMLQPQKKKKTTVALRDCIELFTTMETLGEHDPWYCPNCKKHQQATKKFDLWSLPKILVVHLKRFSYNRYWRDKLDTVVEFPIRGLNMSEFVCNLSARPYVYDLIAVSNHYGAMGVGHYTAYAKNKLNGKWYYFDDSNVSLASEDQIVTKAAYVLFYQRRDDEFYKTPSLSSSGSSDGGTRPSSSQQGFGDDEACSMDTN
How it was run: as §1

Measured: log2 ratio of Biotin-Ahx-Ub-VS probe labelling

USP34, sequence (Q70CQ2 whole entry, the tested form may be a part): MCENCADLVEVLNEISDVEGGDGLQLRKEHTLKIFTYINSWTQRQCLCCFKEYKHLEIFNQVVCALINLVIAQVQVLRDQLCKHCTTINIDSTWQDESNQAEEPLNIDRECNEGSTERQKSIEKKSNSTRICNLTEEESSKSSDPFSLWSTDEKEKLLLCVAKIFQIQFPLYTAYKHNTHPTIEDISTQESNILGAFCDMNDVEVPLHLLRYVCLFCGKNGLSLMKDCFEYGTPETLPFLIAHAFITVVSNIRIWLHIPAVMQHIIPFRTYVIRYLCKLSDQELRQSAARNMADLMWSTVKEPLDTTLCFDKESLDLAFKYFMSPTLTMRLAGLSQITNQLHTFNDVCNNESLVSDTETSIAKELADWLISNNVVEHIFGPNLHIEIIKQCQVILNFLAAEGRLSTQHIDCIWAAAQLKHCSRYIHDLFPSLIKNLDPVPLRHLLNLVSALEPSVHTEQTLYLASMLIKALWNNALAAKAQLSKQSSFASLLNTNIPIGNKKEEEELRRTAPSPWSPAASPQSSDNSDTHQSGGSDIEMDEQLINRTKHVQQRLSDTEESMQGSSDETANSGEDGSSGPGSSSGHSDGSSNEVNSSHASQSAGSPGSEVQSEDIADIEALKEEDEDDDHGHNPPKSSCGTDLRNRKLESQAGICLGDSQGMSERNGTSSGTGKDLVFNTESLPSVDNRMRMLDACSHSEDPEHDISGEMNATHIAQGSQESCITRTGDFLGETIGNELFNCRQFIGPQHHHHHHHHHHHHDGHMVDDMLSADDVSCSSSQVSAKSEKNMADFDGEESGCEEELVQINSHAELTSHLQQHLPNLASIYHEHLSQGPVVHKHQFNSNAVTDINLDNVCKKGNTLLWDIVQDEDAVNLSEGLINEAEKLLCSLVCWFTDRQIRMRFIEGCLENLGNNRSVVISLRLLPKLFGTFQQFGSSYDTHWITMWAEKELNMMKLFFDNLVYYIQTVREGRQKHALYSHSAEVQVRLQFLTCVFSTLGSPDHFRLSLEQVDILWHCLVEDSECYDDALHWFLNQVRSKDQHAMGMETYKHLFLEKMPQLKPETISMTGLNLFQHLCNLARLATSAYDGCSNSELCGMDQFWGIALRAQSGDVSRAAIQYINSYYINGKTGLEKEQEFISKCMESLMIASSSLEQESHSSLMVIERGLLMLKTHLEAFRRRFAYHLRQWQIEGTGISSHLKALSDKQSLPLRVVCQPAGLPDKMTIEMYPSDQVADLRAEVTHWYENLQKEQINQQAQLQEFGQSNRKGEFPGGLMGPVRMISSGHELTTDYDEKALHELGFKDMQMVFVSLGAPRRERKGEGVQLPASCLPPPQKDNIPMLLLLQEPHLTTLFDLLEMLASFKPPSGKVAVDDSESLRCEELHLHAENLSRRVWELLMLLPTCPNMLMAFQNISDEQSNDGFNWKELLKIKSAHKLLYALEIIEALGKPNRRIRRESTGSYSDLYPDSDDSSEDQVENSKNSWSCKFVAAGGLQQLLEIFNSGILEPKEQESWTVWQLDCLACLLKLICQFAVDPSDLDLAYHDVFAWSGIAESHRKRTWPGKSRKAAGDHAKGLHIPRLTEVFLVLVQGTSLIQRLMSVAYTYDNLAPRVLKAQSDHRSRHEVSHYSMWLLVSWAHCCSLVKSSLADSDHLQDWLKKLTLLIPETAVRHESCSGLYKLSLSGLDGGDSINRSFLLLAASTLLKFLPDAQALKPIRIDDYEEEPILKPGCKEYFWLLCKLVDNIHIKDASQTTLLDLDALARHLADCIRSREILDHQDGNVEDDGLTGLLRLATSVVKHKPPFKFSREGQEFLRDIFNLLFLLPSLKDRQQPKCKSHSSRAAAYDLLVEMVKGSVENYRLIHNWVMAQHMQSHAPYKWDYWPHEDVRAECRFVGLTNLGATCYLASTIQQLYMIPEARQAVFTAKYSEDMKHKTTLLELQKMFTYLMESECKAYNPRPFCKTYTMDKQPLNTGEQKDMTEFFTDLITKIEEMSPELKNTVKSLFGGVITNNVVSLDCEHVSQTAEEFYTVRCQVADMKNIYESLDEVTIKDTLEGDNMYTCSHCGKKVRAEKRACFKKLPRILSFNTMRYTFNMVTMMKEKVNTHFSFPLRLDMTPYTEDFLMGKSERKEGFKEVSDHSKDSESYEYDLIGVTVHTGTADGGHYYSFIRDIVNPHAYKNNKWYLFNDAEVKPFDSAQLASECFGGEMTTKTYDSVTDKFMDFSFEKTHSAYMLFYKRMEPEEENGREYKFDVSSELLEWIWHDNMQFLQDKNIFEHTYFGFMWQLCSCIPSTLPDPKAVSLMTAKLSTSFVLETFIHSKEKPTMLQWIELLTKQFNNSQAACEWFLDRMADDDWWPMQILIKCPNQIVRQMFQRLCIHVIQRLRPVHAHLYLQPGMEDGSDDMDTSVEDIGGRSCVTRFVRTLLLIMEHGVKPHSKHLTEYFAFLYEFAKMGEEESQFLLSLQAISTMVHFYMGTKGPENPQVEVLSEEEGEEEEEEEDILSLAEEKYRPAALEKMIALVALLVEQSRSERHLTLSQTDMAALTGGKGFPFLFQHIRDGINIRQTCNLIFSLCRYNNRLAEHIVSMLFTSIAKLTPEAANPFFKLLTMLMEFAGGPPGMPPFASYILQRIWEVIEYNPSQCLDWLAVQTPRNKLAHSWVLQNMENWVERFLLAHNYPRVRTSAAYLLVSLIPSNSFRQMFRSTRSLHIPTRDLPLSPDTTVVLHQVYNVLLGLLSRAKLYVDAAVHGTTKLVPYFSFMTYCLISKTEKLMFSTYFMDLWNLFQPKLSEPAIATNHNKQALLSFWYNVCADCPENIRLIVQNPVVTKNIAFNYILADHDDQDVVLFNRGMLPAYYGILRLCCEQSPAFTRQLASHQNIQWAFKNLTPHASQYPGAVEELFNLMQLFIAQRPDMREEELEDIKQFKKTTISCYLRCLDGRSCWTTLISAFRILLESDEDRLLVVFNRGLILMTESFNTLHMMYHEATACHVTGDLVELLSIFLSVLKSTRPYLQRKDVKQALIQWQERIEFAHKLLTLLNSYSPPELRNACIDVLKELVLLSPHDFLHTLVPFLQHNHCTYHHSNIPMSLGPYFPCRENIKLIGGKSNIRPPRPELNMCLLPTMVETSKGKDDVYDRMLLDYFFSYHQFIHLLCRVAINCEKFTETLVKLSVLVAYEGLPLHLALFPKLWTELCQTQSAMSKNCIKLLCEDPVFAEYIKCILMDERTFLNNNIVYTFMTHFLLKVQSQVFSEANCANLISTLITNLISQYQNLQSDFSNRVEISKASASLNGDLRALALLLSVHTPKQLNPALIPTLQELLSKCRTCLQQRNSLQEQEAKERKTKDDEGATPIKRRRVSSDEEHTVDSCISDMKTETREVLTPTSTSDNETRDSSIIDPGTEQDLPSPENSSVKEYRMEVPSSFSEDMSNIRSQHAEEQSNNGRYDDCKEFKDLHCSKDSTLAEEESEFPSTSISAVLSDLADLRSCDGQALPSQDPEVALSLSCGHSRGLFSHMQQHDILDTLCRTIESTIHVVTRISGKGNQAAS

O=C(CCl)NCc1noc(C2CC2)n1
inactive: [1] -0.18 | [2] -0.144 | [3] -0.0158 | [4] 0.182 | [5] 0.00316
